TRHR enhancer-1: allosterically enhances the human TRH receptor; TRHR cells, fluo-8 calcium fluorescence, EC20 TRH enhancement; 360,000 compounds, 0.66% hits; enhancement, % at 2 µM; P34981; in the data active means enhancement above about 30%; further: 0% is about no effect
Target sequence (P34981 whole entry, looked up): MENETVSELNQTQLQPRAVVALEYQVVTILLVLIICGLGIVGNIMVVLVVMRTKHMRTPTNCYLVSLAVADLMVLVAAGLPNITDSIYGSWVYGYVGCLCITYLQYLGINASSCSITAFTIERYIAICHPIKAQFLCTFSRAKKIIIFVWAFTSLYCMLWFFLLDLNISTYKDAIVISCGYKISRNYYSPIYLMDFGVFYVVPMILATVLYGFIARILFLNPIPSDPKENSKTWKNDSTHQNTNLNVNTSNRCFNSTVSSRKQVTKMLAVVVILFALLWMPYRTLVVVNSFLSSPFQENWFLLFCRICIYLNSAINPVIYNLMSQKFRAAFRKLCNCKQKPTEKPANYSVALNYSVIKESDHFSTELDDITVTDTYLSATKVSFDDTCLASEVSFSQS
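TRHR-expressing cells loaded with fluo-8 calcium dye were read kinetically (ex 480/em 530) during compound addition, then stimulated with an EC20 of TRH (10 nM final). Enhancement of the Gq-mediated intracellular calcium response was scored.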
D1 ag: agonists of human D1 dopamine receptor; activation, % at 2 µM; P21728; 360,000 compounds, 1% hits; HEK293 T-REx D1 cells, calcium flux, agonist mode; further: 0% is about no effect
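Inducible HEK293 T-REx D1 cells, force-coupled to calcium signalling, were plated at 4000 cells/well with tetracycline and held overnight at 30 C. After no-wash calcium dye loading, compound-evoked calcium rise over 180 s flagged agonists.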
TRHR agonist-1: TRH receptor (human) agonism. P34981. 360,000 compounds, 0.18% hits. activation, % at 2 µM. TRHR cells, calcium flux fluo-8, FDSS agonist mode. AID 493084; further: 0% is about no effect
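TRHR-expressing cells, plated overnight in medium with 10% serum, were loaded with fluo-8 calcium dye at room temperature. After a 10 s baseline, library compound was pin-added and calcium release was recorded kinetically (ex 480/em 530) as agonist response.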
D1 antag: human D1 dopamine receptor antagonism | HEK293 TREx D1 cells, calcium flux, dopamine EC80; active compounds read low | 360,000 compounds, 3.2% hits | activity change, negative = inhibition, % at 10 µM | AID 504652 | P21728; in the data active means activity change below about -30%; further: on the % scale 0 is the no-effect control and ±100 the full control effect
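Tetracycline-induced HEK293 Trex D1 cells, force-coupled to calcium, dye-loaded; compounds added and read 180 s, then EC80 dopamine added and calcium flux tracked kinetically another 180 s.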
D1 PAM: human D1 dopamine receptor positive modulation; HEK293 TREx D1 cells, calcium flux, dopamine EC20 potentiation; potentiation, % at 10 µM; 360,000 compounds, 0.036% hits; AID 504651; in the data active means potentiation above about 30%; further: 0% is about no effect
TRHR enhancer-2: human TRH receptor allosteric enhancement confirmation; activity change, negative = inhibition, % at 46.1 µM; TRH receptor cell assay, enhancer confirmation qHTS; 970 tested, under 10 active; shares compounds with TRHR enhancer-1; active means well fitted curve in the direction sought with a large enough effect; inconclusive means small, poorly fitted or top-dose-only effect, or another doubt; inactive means no such curve, though single readings can be large; an effect the other way counts as inactive or inconclusive;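 further: compound effect scored on response to added TRH at EC20 of 10 nM; 0% is about no effect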
TRHR agonist-2: confirmation of human TRH receptor agonists; shares compounds with TRHR enhancer-1; TRHR-expressing cells, agonist activation read-out; Potency, µM (top dose mostly 46.1 µM), for inactives: at the top dose activation, hits mostly activators; 970 compounds, 8% hits; active means well fitted curve in the direction sought with a large enough effect; inconclusive means small, poorly fitted or top-dose-only effect, or another doubt; inactive means no such curve, though single readings can be large; an effect the other way counts as inactive or inconclusive; further: potency means the concentration at half of the fitted maximal effect; 0% is about no effect; nearly all actives have a fitted effect of over 75% in size
Numbers without * were called inactive; ? = inconclusive; . = no result given; ! = a repeat was not active. Compounds with a hit are over-represented: about 4.6% of the library has one in this group of screens. Unless noted, no stated cut-off is given here; in the data, active means activation above about 30%; inactive means the rest.

SMILES	TRHR enhancer-1	D1 ag	TRHR agonist-1	D1 antag	D1 PAM	TRHR enhancer-2	TRHR agonist-2
N[C@@H](CO)c1nnc([C@H](CC(=O)O)NC(=O)C2CCNCC2)o1	2	-5	0	-1	1	.	.
COCC(=O)Nc1ncc(S(=O)(=O)c2ccc([N+](=O)[O-])cc2)s1	-1	3	2	4	-4	.	.
CC1Cc2cc(/C(O)=C3/C(=O)C(=O)N(CCN4CCOCC4)C3c3ccc(N(C)C)cc3)ccc2O1 (configuration not stated)	42*	6	0	-4	-5	-3	2%
CN1CCN(C(=O)CSc2ccc(Cl)cc2)CC1	43*	0	0	10	-3	6	0%
CCOc1ccc(CCNC(=O)c2c(C)oc3ncnc(N4CCOCC4)c23)cc1	16	1	-1	4	2	.	.
COc1ccc(C(=O)OC2=C(C(=O)c3ccccc3)N(C)S(=O)(=O)c3ccccc32)cc1OC	26	13	0	-9	-3	.	.
Clc1cccc(-c2csc(-c3nc(-c4ccc(Br)s4)cs3)n2)c1	13	2	1	8	0	.	.
O=C(N/N=C\c1cc2c(cc1Cl)OCO2)c1cccs1	5	0	2	10	0	.	.
COc1cc(CNCc2ccccn2)ccc1OCc1ccc(Cl)cc1	9	24	1	-9	-8	.	.
CS(=O)(=O)c1ccc(C(=O)NCc2ccc(F)cc2)cc1	60*	1	0	12	-3	-1	6%
C=CCc1cc(C=O)cc(OC)c1OCc1ccc(Cl)cc1	-8	6	0	-1	-11	.	.
CCOC(=O)c1scc(-c2ccccc2)c1S(=O)(=O)N1CCN(c2ccc(Cl)cc2)CC1	9	3	0	-10	0	.	.
COc1cc2ncnc(NCc3ccco3)c2cc1OC	75*	2	-2	-4	-12	-6	4%
CC(C)(C)c1ccc(-c2csc(NNC3=NCCCCC3)n2)cc1	55*	0	0	.	1	7	6%
COc1ccccc1OCCNC(=O)C(CCSC)NC(=O)c1ccccc1Cl (configuration not stated)	5	3	0	-21	0	.	.
COc1ccc(CNC(=O)Cn2c(=O)nc(-c3ccccc3F)c3cc(Cl)ccc32)cc1OC	4	-2	-1	-18	0	.	.
COc1ccc(C(=O)/C=C/c2ccccc2)c(OC)c1	-1	-4	0	-11	2	.	.
Cc1ccc(C(=O)NCc2ccncc2)cc1S(=O)(=O)N1CCOCC1	44*	-1	0	-17	1	-8	1%
Cc1ccc(-n2c(C)n[nH]c2=S)cc1C	45*	3	0	9	-9	-7	-1%
CCN(CC)CCCNC(=S)N1CCN(c2nc(-c3ccccc3)cs2)CC1	42*	29	2	-37*	-19	-9	?
COc1ccc(C2(C(=O)NC(C)C)CCCC2)cc1OC	52*	2	0	-12	7	-5	0%
CCc1ccc(NC(=O)CN(c2ccc(Cl)cc2)S(=O)(=O)c2ccsc2C(=O)OC)cc1	-2	8	-1	-15	0	.	.
COc1ccccc1N/C=C/c1onc(C)c1[N+](=O)[O-]	0	140*	47*	-12	-3	4	?
CCOC(=O)C1=C(COC(=O)/C=C/c2ccc(OC)c(OC)c2)NC(=O)NC1C (configuration not stated)	-2	2	-1	3	2	.	.
COc1ccc(OCC(O)CN2C(=O)c3ccccc3C2=O)cc1 (configuration not stated)	-1	1	-1	0	3	.	.
SMILES	TRHR enhancer-1	D1 ag	TRHR agonist-1	D1 antag	D1 PAM	TRHR enhancer-2	TRHR agonist-2
O=C(OCC(=O)N1CCN(c2ccccc2)CC1)c1ccc2ccccc2n1	41*	1	0	-11	5	1	-1%
CN(C)C(=O)c1ccc(NC(=O)c2cccc(S(=O)(=O)N3CCCCCC3)c2)cc1	3	3	0	-5	-3	.	.
COC(=O)c1ccc(CN2C(=O)c3ccccc3C2=O)cc1	-7	1	-1	4	2	.	.
Cc1ccc(C(=O)CN2C(=O)NC3(CCc4ccccc43)C2=O)s1 (configuration not stated)	58*	-1	-1	14	-1	-2	-1%
O=C(C1=C[C@@H](c2coc3ccccc3c2=O)C[C@@H](OCc2ccc(CO)cc2)O1)N1CCOCC1	-6	-6	0	-17	0	.	.
COc1cccc(OC)c1OCC(O)CN1CCN(c2ccccc2F)CC1 (configuration not stated)	2	4	-1	-18	-6	.	.
CCCn1c(N)c(C(=O)CSc2nncs2)c(=O)[nH]c1=O	41*	4	0	-13	.	0	-1%
FC(F)(F)c1ccccc1NC(=S)N1CCCCCC1	0	-1	0	6	-2	.	.
COc1ccc(C2CC(c3ccccc3)=NN2c2ccc(Cl)c(C(=O)O)c2)cc1 (configuration not stated)	7	8	0	-5	0	.	.
Nc1nc2ccccc2n1CCOc1ccc(Cl)cc1	9	11	1	-4	-15	.	.
COc1cc(/C=C2/C(=O)NN(c3cccc(C)c3)C2=O)ccc1OC(=O)c1ccco1	52*	1	-1	12	-5	-14	3%
CC1CCN(C(=O)c2ccc(NS(=O)(=O)c3ccccc3)cc2)CC1	44*	7	-1	-32*	-8	1	1%
COc1ccc(Cn2c(O)c(/C=N/NC(=O)c3cccnc3)c3ccccc3c2=O)cc1	0	90*	57*	10	6	-2	21µM*
CN1/C(=C\C=Nc2ccc3ccccc3c2)C(C)(C)c2ccccc21	-2	8	1	14	11	.	.
CCCN1CCN(CCCNC(=O)c2cc3c(s2)-c2c(C)cccc2OC3)CC1	-2	5	0	-38*!	-10	.	.
Cn1c(=O)oc2cc(S(=O)(=O)NC(Cc3ccccc3)C(=O)Nc3ccc(F)c(Cl)c3)ccc21 (configuration not stated)	-4	7	2	-2	-2	.	.
Cc1occc1C(=O)N/N=C/C=C/c1ccccc1	-2	-1	0	-11	9	.	.
O=C(COC(=O)CCC(=O)c1ccccc1)NNC(=O)c1ccc(Cl)cc1	-3	0	0	10	1	.	.
CC(=O)COc1coc(CN2CCN(c3ccc(F)cc3)CC2)cc1=O	31*	1	0	-1	-2	.	.
